Measured values as given in PubChem BioAssay (NCATS).
Where “and” joins values, the source holds several entries; their conditions need not be identical. Equal values may be shown once. Records with an inconclusive call do not appear. Entries that show only a call come without a potency. A number with no mark means an inactive call. Calls of active or inactive are those of the source. Calls follow the shape of the dose curve; as a rule, active = well fitted curve in the direction sought with a large enough effect; inconclusive = small, poorly fitted or top-dose-only effect, or another doubt; inactive = no such curve, though single readings can be large; an effect the other way counts as inactive or inconclusive.

Columns and labels:
[1] = biological target: Cellular tumor antigen p53 (Homo sapiens) (UniProt P04637); assay: Primary qHTS for small molecule compounds that upregulate eGFP-tagged delta133p53alpha (in N-terminal) cells. (AID 2060322); settings: NCI-H358 eGFP-delta133p53alpha fluorescence, 24 h; activation: hits give high values; also: nearly all actives have a fitted effect of over 75% in size; also: potency is read from the fitted curve at half-maximal effect
Sequence of Cellular tumor antigen p53 (Homo sapiens) (P04637 whole entry, looked up): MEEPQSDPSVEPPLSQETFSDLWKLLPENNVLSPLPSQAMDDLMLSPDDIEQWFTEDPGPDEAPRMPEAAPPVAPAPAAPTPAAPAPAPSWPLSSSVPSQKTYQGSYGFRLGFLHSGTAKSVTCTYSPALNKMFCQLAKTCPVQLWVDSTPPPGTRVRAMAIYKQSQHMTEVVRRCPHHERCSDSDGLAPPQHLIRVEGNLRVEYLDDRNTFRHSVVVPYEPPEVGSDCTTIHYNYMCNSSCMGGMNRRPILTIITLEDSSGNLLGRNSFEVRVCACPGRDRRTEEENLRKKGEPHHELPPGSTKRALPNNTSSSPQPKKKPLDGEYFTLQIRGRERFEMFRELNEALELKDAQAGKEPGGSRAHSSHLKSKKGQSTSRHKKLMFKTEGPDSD
How it was run: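 NCI-H358 cells pre-induced 24 h with 10 ng/ml doxycycline to express N-terminal eGFP-delta133p53alpha, then dosed 24 h at 37C without doxycycline; fixed, Hoechst-stained, GFP intensity by laser scanning cytometry, normalized to DMSO (0%) and 57.5 uM 5-azacytidine (100%).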

[2] = biological target: Aldehyde dehydrogenase, mitochondrial (Homo sapiens) (UniProt P05091); assay: qHTS for Inhibitors of the Aldehyde Dehydrogenase Family (ALDH2) Primary screen (AID 2061308); settings: ALDH2 enzyme inhibition qHTS, 1536-well; series mostly up to 56 µM; also: nearly all actives have a fitted effect of over 55% in size
[3] = biological target: Retinaldehyde dehydrogenase 3 (Homo sapiens) (UniProt P47895); assay: qHTS for Inhibitors of the Aldehyde Dehydrogenase Family (ALDH1A3) Primary screen (AID 2061315); settings: ALDH inhibition qHTS; series mostly up to 56 µM

Row | SMILES | activation [1] | Potency [2] | Potency [3] | Potency [1] | activity change, negative = inhibition [2] | activity change, negative = inhibition [3]
1 | COc1ccc(/C=C/C(=O)O[C@@H]2[C@@H](OC(C)=O)[C@@H](OC(C)=O)[C@H](O[C@H]3[C@@H]4C=CO[C@@H](O[C@@H]5O[C@H](CO)[C@@H](O)[C@H](O)[C@H]5O)[C@@H]4[C@@]4(CO)O[C@@H]34)O[C@H]2C)cc1 | 5.34% | inactive | inactive |  |  | 
2 | C=C(C)C(=O)OC1CC(CO)CCC/C(CO)=C/C2OC(=O)C(=C)C21 (centres undefined) |  | inactive | inactive | 14.8 µM (active) |  | 
3 | C[C@]12CCC[C@](C)(C(=O)O)C1[C@@H](O)[C@@H](O)C13CC(CCC12)C(CO)(O[C@@H]1O[C@H](CO)[C@@H](O)[C@H](O)[C@H]1O)C3 (some centres undefined) | -9.16% | inactive | inactive |  |  | 
4 | CC(=O)OC1C(OC(=O)c2ccccc2)C2C(C)(C)CCC(OC(C)=O)C2(C)C23CCC(C)(C2)C(=O)CC13 (centres undefined) | -14.5% | inactive | inactive |  |  | 
5 | CN[C@H](C(=O)N[C@H](C(=O)N(C)[C@H](/C=C(\C)C(=O)O)C(C)C)C(C)(C)C)C(C)(C)c1ccccc1 | 15.8% | inactive | inactive |  |  | 
6 | CCC(CC)n1ccc2c(C(=O)NCc3c(C)cc(C)[nH]c3=O)cc(C#N)cc21 | -3.35% | inactive | inactive |  |  | 
7 | O=C(/C=C/c1ccc(O)cc1)OC[C@H]1O[C@@H](O/C(=C\c2ccccc2)C(=O)O)[C@H](O)[C@@H](O)[C@@H]1O | -2.29% | inactive | inactive |  |  | 
8 | COc1ccc(/C=C/C(N)=O)cc1OC | 2.68% | inactive | inactive |  |  | 
9 | OC[C@H]1O[C@@H](OC[C@H]2O[C@@H](OC/C=C/c3ccccc3)[C@H](O)[C@@H](O)[C@@H]2O)[C@@H](O)[C@@H]1O | 20.5% | inactive | inactive |  |  | 
10 | CC(C(=O)O)c1ccc(/C=C2\CCCCC2=O)cc1 (centres undefined) | -13.4% | inactive | inactive |  |  | 
11 | CC(C)[C@H]1CC[C@@]2(O)COC(=O)[C@H]2[C@@H]1/C=C(\CO)C(=O)O | -2.29% | inactive | inactive |  |  | 
12 | C=C1[C@H](OC(C)=O)[C@H]2[C@@H](OC(C)=O)[C@](C)(OC(C)=O)C[C@]2(OC(C)=O)C(=O)[C@H](C)/C=C/C(C)(C)C(=O)[C@H](OC(=O)C(C)CC)[C@H]1OC(C)=O (some centres undefined) | -14.5% | inactive | inactive |  |  | 
13 | O=C(OCc1cccc(O)c1O[C@@H]1O[C@H](CO)[C@@H](O)[C@H](O)[C@H]1O)C1(O)C(=O)C2C=CC1C1C=CC(=O)C(O)(C(=O)OCc3cccc(O)c3O[C@@H]3O[C@H](CO)[C@@H](O)[C@H](O)[C@H]3O)C21 (some centres undefined) | -29.8% | inactive | inactive |  |  | 
14 | N#Cc1cnc2cnc(NCc3cccnc3)cc2c1Nc1ccc(F)c(Cl)c1 |  | inactive | inactive | 2.69 µM (active) |  | 
15 | CCC1C(=O)OC23C=C[C@@H]4C(C(=O)O)=CO[C@H](O[C@@H]12)[C@@H]43 (some centres undefined) | 7.63% | inactive | inactive |  |  | 
16 | OC[C@H]1O[C@@H](O[C@H]2[C@H](OCc3ccccc3)O[C@H](CO[C@@H]3OC[C@@H](O)[C@H](O)[C@H]3O)[C@@H](O)[C@@H]2O)[C@H](O)[C@@H](O)[C@@H]1O | -15.2% | inactive | inactive |  |  | 
17 | C[C@]12C=CC(=O)C=C1CC[C@@H]1[C@@H]2[C@@H](O)C[C@@]2(C)[C@H]1CC[C@]2(O)C(=O)COC(=O)CCC(=O)O | 13% | inactive | inactive |  |  | 
18 | CC[C@@H](C)[C@H](N)C(=O)N1Cc2ccccc2C1 | 3.82% | inactive | inactive |  |  | 
19 | C[C@]12CCC(=O)C=C1[C@@H](O)C[C@@H]1[C@@H]2[C@@H](O)C[C@@]2(C)[C@H]1CC[C@]2(O)C(=O)CO | 16.3% | inactive | inactive |  |  | 
20 | CC(=O)/C=C/C1(O)C(C)=CC(=O)CC1(C)C (centres undefined) | 14.3% | inactive | inactive |  |  | 
21 | Cc1cccc(/C=N/Nc2cc(N3CCOCC3)n3nc(-c4ccncc4)cc3n2)c1 |  | inactive | inactive | 19 µM (active) |  | 
22 | CC1CC(C(O)C(C)(C)O)OC2CC3(C)C4(C)CCC5C(C)(C)C(=O)CCC5(C)C4CCC3(O)C12O (centres undefined) | -11.5% | inactive | inactive |  |  | 
23 | CC(CCC1(O)OC2CC3C4CC=C5CC(O[C@@H]6O[C@H](CO)[C@@H](O[C@@H]7O[C@@H](C)[C@H](O)[C@@H](O)[C@H]7O)[C@H](O)[C@H]6O[C@@H]6O[C@@H](C)[C@H](O)[C@@H](O)[C@H]6O)CCC5(C)C4CCC3(C)C2C1C)CO[C@@H]1O[C@H](CO)[C@@H](O)[C@H](O)[C@H]1O (some centres undefined) | 8.04% | inactive | inactive |  |  | 
24 | O=C(O)c1ccnc2cc(C(OCC3CCC(F)(F)CC3)c3ccccc3Cl)[nH]c12 (centres undefined) | 5.67% | inactive | inactive |  |  | 

Row | SMILES | activation [1] | Potency [2] | Potency [3] | Potency [1] | activity change, negative = inhibition [2] | activity change, negative = inhibition [3]
25 | CC1(C)CC[C@]2(C(=O)O[C@@H]3O[C@H](CO)[C@@H](O)[C@H](O)[C@H]3O)CC[C@]3(C)C(=CCC4[C@@]5(C)C[C@@H](O)[C@H](O)C(C)(C)C5CC[C@]43C)C2[C@@H]1O (some centres undefined) | -8.04% | inactive | inactive |  |  | 
26 | Cc1ccc2c(Nc3ccc(Cl)cc3)nccc2c1Nc1ncccc1-c1ncnc2nc[nH]c12 |  | inactive | inactive | 9.53 µM (active) |  | 
27 | COC1CC/C=C(\C)C(=O)Nc2cc(O)cc(c2)CC(C)CC(OC)C(O)C(C)/C=C(\C)C1OC(N)=O (centres undefined) | 6.87% | inactive | inactive |  |  | 
28 | CC(C)(C)[C@H](NC(=O)c1ccc(N)c(Cl)c1)C(=O)N1CCC[C@H]1C(=O)N[C@H](C#N)CC(=O)O | -7% | inactive | inactive |  |  | 
29 | Cc1cc(CS(=O)(=O)c2ccccc2)cc(OCc2ccc(CN3CCC[C@H]3CO)cc2)c1 | -28.2% | inactive | inactive |  |  | 
30 | COc1cn(-c2ccc(-n3cccn3)cc2F)nc(-c2ccnn2-c2ccccc2)c1=O | 0% | inactive | inactive |  |  | 
31 | C=C1C(=O)O[C@@H]2/C=C(\C)CC/C=C(\C(=O)O[C@@H]3O[C@H](CO)[C@@H](O)[C@H](O)[C@H]3O)CC[C@@H]12 | -5.36% | inactive | inactive |  |  | 
32 | C=CCc1cc(OC)c(OC(C)C(O)c2ccc(O)c(OC)c2)c(OC)c1 (centres undefined) | 4.46% | inactive | inactive |  |  | 
33 | CC(=O)c1ccc(O[C@@H]2O[C@H](CO[C@@H]3OC[C@@H](O)[C@H](O)[C@H]3O)[C@@H](O)[C@H](O)[C@H]2O)cc1 | -12.2% | inactive | inactive |  |  | 
34 | O=C(O)[C@H]1Cc2ccccc2CN1 | 6.21% |  |  |  | 6.47% [at 5.59 µM] | -14.2% [at 5.59 µM]
35 | COC1=CC(=O)C[C@@H](C)[C@]12Oc1cc(OC)cc(OC)c1C2=O | 4.58% | inactive | inactive |  |  | 
36 | CC1(O)CC(O)C2C(C(=O)O)=COC(OC3OC(CO)C(O)C(O)C3OC(=O)/C=C/c3ccc(O)cc3)C21 (centres undefined) | -15.3% | inactive | inactive |  |  | 
37 | CC(=O)c1cc2c(cc1O)OC(C)(C)C=C2 | 14.3% | inactive | inactive |  |  | 
38 | COC(=O)C[C@H]1C(C)(C)[C@H](OC(=O)C(C)C)[C@@]2(O)C(=O)[C@]1(C)C1CC[C@]3(C)C(CC(=O)O[C@H]3c3ccoc3)[C@]13O[C@@H]32 (some centres undefined) | -17.6% | inactive | inactive |  |  | 
39 | CCOC(=O)c1c(C)nn(-c2cccc([N+](=O)[O-])c2)c1C | -9.67% | inactive | inactive |  |  | 
40 | CC(C)CC[C@@H](O)[C@](C)(O)[C@H]1CC[C@@]2(O)C3=CC(=O)[C@@H]4C[C@@H](O)[C@@H](O)C[C@]4(C)[C@H]3CC[C@]12C | -7% | inactive | inactive |  |  | 
41 | COc1cc(C2Oc3c(OC)cc(CCCO)cc3C2CO)ccc1O[C@H]1O[C@H](C)[C@@H](O)[C@H](O)[C@@H]1O (some centres undefined) | -13.7% | inactive | inactive |  |  | 
42 | COc1cccc2c1CCC[C@H]2CN(C)CCc1ccc2ccoc2c1 | -3.57% | inactive | inactive |  |  | 
43 | CC(=O)NC(Cc1ccccc1)C(=O)O (centres undefined) | 1.67% and 0% | inactive | inactive |  |  | 
44 | CC1(CO)CCCC2(C)C1C(OC(=O)c1ccccc1)CC1C(=O)OCC12O (centres undefined) | -20.6% | inactive | inactive |  |  | 
45 | CC(C)(C)NCc1cc(Nc2ccnc3cc(Cl)ccc23)c2c(c1O)CCCC2 | -11% |  |  |  | -0.555% [at 0.464 µM] | -4.88% [at 0.464 µM]
46 | COC(=O)c1[nH]c(=O)c2ccccc2c1-c1ccc[nH]1 | -11.6% | inactive | inactive |  |  | 
47 | CC(C)=CCC[C@](C)(O[C@@H]1O[C@H](CO[C@@H]2O[C@@H](CO)[C@H](O)[C@H]2O[C@@H]2OC[C@@H](O)[C@H](O)[C@H]2O)[C@@H](O)[C@H](O)[C@H]1O)[C@H]1CC[C@]2(C)[C@@H]1[C@H](O)CC1[C@@]3(C)CC[C@H](O[C@@H]4O[C@H](CO)[C@@H](O)[C@H](O)[C@H]4O[C@@H]4O[C@H](CO)[C@@H](O)[C@H](O)[C@H]4O)C(C)(C)C3CC[C@]12C (some centres undefined) | -6.87% |  |  |  | 1.66% [at 11.2 µM] | 19.1% [at 11.2 µM]
48 | C[C@@H]1O[C@@H](O[C@H]2[C@H](O)[C@@H](C(=O)O)O[C@@H](O[C@H]3CC[C@@]4(C)C(CC[C@]5(C)C4CC=C4C6CC(C)(C)CC[C@]6(C(=O)O)CC[C@]45C)C3(C)C)[C@@H]2O[C@@H]2OC[C@@H](O)[C@H](O)[C@H]2O)[C@H](O)[C@H](O)[C@H]1O (some centres undefined) | 2.68% | inactive | inactive |  |  | 
